What all share (assay): NCI-60 one-dose screen, 48 h (100 = growth as untreated, 0 = no growth, -100 = all killed)
Holding throughout (conditions): 10 µM unless noted

The subject of experiment [1] is NCI-H23 lung.
The subject of experiment [2] is NCI-H226 lung.
For experiment [3], the system named is NCI-H322M lung.
In experiment [4] the test system is HOP-62 NSCLC.
Experiment [5] deals with NCI-H460 lung.
Experiment [6] has as its system HOP-92 NSCLC.
For experiment [7], the system named is NCI-H522 lung.
The test system of experiment [8] is A549/ATCC NSCLC.
The subject of experiment [9] is 786-0 renal.
The test system of experiment [10] is COLO 205 colon.
For experiment [11], the system named is DU-145 prostate.
For experiment [12], the system named is K-562 leukemia.
The subject of experiment [13] is MALME-3M melanoma.
The test system of experiment [14] is MDA-MB-231 breast.
The subject of experiment [15] is RXF 393 renal.
The test system of experiment [16] is SF-268 CNS.
Experiment [17] deals with SF-295 CNS.
For experiment [18], the system named is SF-539 CNS.
Experiment [19] deals with UACC-257 melanoma.
Experiment [20] concerns M14 melanoma.

The panel holds about 83,000 compounds, 20% with a hit somewhere; the sample as a whole holds those more often.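 Treatment: one concentration, 48 hours, 96-well format. Scoring: percent growth, with anything below 10 considered active.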 Unmarked numbers belong to inactive results. Calls of active or inactive are those of the source.

Regarding `Cc1ccc(S(=O)(=O)CCCl)cc1`, the growth in experiment [1] is 102%; in [2] it was 108%; in experiment [3] it was 128%; in experiment [4] it was 112%; in [5], 105%; in experiment [6] it was 76.1%. Besides, the growth in experiment [7] was 113%; in [8] it was 89.5%; in experiment [9], 108%; in experiment [10], 120%; in experiment [11], 112%; in experiment [12], 95.6%. The growth was 117% in experiment [13]; 117% in [14]; 100% in experiment [15]; 93.8% in experiment [16]; 111% in experiment [17]; 100% in experiment [18]. Besides, the growth in experiment [19] is 100%; in [20], 104%.
As to `OCc1cccnc1`, the growth in experiment [1] is 100%; in [2], 103%; in [3], 106%; in experiment [4], 99.8%; in experiment [5], 103%; in experiment [6], 98.4%. In addition, the growth is 108% in experiment [7]; 92.2% in [8]; 107% in experiment [9]; 107% in experiment [10]; 111% in experiment [11]; 117% in experiment [12]. In addition, the growth was 121% in [13]; 103% in experiment [14]; 112% in experiment [15]; 97.7% in [16]; 99% in [17]; 95.3% in [18]. Moreover, the growth was 91.2% in [19] and 98.2% in [20].
Turning to `CC(C)c1ccc(C(=O)OCCCl)cc1`, the growth in experiment [1] was 94%; in experiment [2], 106%; in experiment [3] it was 92.7%; in experiment [4], 82.2%; in experiment [5], 105%; in [6] it was 163%. The growth in experiment [7] was 97.2%; in experiment [8] it was 97.9%; in experiment [9], 95.2%; in experiment [10], 110%; in experiment [11], 117%; in experiment [12] it was 103%. Besides, the growth in experiment [13] is 89.9%; in experiment [14], 105%; in [15], 41.8%; in experiment [16] it was 112%; in experiment [17] it was 83.8%; in experiment [18] it was 104%. Also, the growth was 95.3% in experiment [19] and 93.6% in experiment [20].
Consider `O=C(c1ccccc1)c1ccc(-c2ccc(O)cc2)cc1`, for which the growth in [1] was 66.1%; in experiment [2], 89.3%; in experiment [3], 37.8%; in experiment [4], 43%; in experiment [5], 43.8%; in experiment [6], 71.7%. In addition, the growth in [7] is 25.8%; in [8], 38.6%; in experiment [9], 72.8%; in experiment [10], 142%; in experiment [11], 69.8%; in experiment [12], 90.2%. Also, the growth was 84% in [13]; 55.4% in experiment [14]; -4.28% (active) in experiment [15]; 67.4% in experiment [16]; 29.6% in experiment [17]; 79.5% in experiment [18]. Also, the growth in experiment [19] is 25.3%.
`O=C(NCc1ccco1)Nc1cccc2c(NC(=O)NCc3ccco3)cccc12`: the growth in experiment [1] is 75.5% [100 µM]; in [2], 112% [100 µM]; in [3], 120% [100 µM]; in [4], 104% [100 µM]; in [5], 111% [100 µM]; in [6] it was 124% [100 µM]. Moreover, the growth is 36.5% [100 µM] in [7]; 108% [100 µM] in [8]; 104% [100 µM] in [9]; 71.4% [100 µM] in experiment [10]; 53% [100 µM] in [11]; 32.9% [100 µM] in experiment [12]. Further, the growth in [13] is 111% [100 µM]; in experiment [14], 97.9% [100 µM]; in experiment [15], 117% [100 µM]; in [16], 96.3% [100 µM]; in experiment [17] it was 84.1% [100 µM]; in experiment [18], 30.2% [100 µM]. For the same molecule, the results for the growth in experiment [19] and in [20] were 112% [100 µM] and 66.3% [100 µM], respectively.
For `COC(=O)Cc1cc(COC(C)=O)ccc1C`, the growth is 104% in experiment [1]; 107% in [2]; 110% in experiment [3]; 110% in [4]; 109% in [5]; 79% in [6]. Also, the growth was 99.2% in [7]; 99.1% in experiment [8]; 100% in experiment [9]; 120% in experiment [10]; 116% in [11]; 108% in experiment [12]. The growth in experiment [13] was 110%; in experiment [14] it was 125%; in experiment [15] it was 107%; in [16], 113%; in experiment [17] it was 121%; in experiment [18], 111%. Further, the growth in [19] is 108%.
Consider `O=C(N/N=C\c1ccc(Cl)cc1Cl)c1ccncc1`, for which the growth in experiment [1] is 103%; in experiment [2] it was 102%; in experiment [3] it was 106%; in experiment [4], 112%; in experiment [5], 105%; in experiment [6] it was 87.9%. In addition, the growth in experiment [7] is 84.8%; in experiment [8], 91%; in experiment [9], 90.5%; in [10], 118%; in [11] it was 111%; in experiment [12], 96.7%. The growth is 99.1% in [13]; 98.9% in experiment [14]; 118% in experiment [15]; 98.7% in experiment [16]; 103% in [17]; 105% in [18]. The figures for the growth in experiment [19] and in experiment [20] were 104% and 100%, respectively.

The record behind these values is PubChem BioAssay (NCI).
